Results taken from PMC11062922 (Nature Chemical Biology, 2023).
Read-outs that look alike come from different tables or passages of the source.

How the values were obtained:
Details in all cases: read-out: apparent Kd, n = 1
PRKAA1 = test system: PRKAA1
PRKAG1 = test system: PRKAG1
PRKAG2 = test system: PRKAG2
PRKD1 = test system: PRKD1
[1] = compound concentrations:100 nM and 1000 nM (sheet 'Lestaurtinib' of Supplementary Table 1),run:Lestaurtinib_02367_R3,Plate:MR003
[2] = compound concentrations:100 nM and 1000 nM (sheet 'Lestaurtinib' of Supplementary Table 1),run:Lestaurtinib_02381_R1,Plate:MR004
[3] = compound concentrations:100 nM and 1000 nM (sheet 'Lestaurtinib' of Supplementary Table 1),run:Lestaurtinib_02381_R3,Plate:MR004
[4] = compound concentrations:100 nM and 1000 nM (sheet 'Lestaurtinib' of Supplementary Table 1),run:Lestaurtinib_02422_R1,Plate:MR006
[5] = compound concentrations:100 nM and 1000 nM (sheet 'Lestaurtinib' of Supplementary Table 1),run:Lestaurtinib_02437_R3,Plate:MR007
[6] = compound concentrations:100 nM and 1000 nM (sheet 'Lestaurtinib' of Supplementary Table 1),run:Lestaurtinib_02438_R3,Plate:MR008
[7] = compound concentrations:100 nM and 1000 nM (sheet 'Lestaurtinib' of Supplementary Table 1),run:Lestaurtinib_02443_R3,Plate:MR009
[8] = compound concentrations:100 nM and 1000 nM (sheet 'Lestaurtinib' of Supplementary Table 1),run:Lestaurtinib_02473_R2,Plate:MR010
[9] = compound concentrations:100 nM and 1000 nM (sheet 'Lestaurtinib' of Supplementary Table 1),run:Lestaurtinib_02473_R3,Plate:MR010
[10] = compound concentrations:100 nM and 1000 nM (sheet 'Lestaurtinib' of Supplementary Table 1),run:Lestaurtinib_02482_R2,Plate:MR011
[11] = compound concentrations:100 nM and 1000 nM (sheet 'Lestaurtinib' of Supplementary Table 1),run:Lestaurtinib_02487_R1,Plate:MR012
[12] = compound concentrations:100 nM and 1000 nM (sheet 'Lestaurtinib' of Supplementary Table 1),run:Lestaurtinib_02566_R3,Plate:MR014
[13] = compound concentrations:100 nM and 1000 nM (sheet 'Lestaurtinib' of Supplementary Table 1),run:Lestaurtinib_02584_R2,Plate:MR017
[14] = compound concentrations:100 nM and 1000 nM (sheet 'Lestaurtinib' of Supplementary Table 1),run:Lestaurtinib_02606_R2,Plate:MR019
[15] = compound concentrations:100 nM and 1000 nM (sheet 'Lestaurtinib' of Supplementary Table 1),run:Lestaurtinib_02624_R3,Plate:MR020
[16] = compound concentrations:100 nM and 1000 nM (sheet 'Lestaurtinib' of Supplementary Table 1),run:Lestaurtinib_02748_R1,Plate:MR024
[17] = compound concentrations:100 nM and 1000 nM (sheet 'Lestaurtinib' of Supplementary Table 1),run:Lestaurtinib_02752_R3,Plate:MR025
[18] = compound concentrations:100 nM and 1000 nM (sheet 'Lestaurtinib' of Supplementary Table 1),run:Lestaurtinib_02768_R3,Plate:MR028
[19] = compound concentrations:100 nM and 1000 nM (sheet 'Lestaurtinib' of Supplementary Table 1),run:Lestaurtinib_02896_R3,Plate:MR030
[20] = compound concentrations:100 nM and 1000 nM (sheet 'Lestaurtinib' of Supplementary Table 1),run:Lestaurtinib_03172_R1,Plate:MR031
[21] = compound concentrations:100 nM and 1000 nM (sheet 'Lestaurtinib' of Supplementary Table 1),run:Lestaurtinib_02364_R3,Plate:MR002
[22] = compound concentrations:100 nM and 1000 nM (sheet 'Lestaurtinib' of Supplementary Table 1),run:Lestaurtinib_02407_R1,Plate:MR005
[23] = compound concentrations:100 nM and 1000 nM (sheet 'Lestaurtinib' of Supplementary Table 1),run:Lestaurtinib_02407_R3,Plate:MR005

## Lestaurtinib
PRKAA1; [1]
  potency estimated from few doses: 951 nM
PRKAA1; [2]
  potency estimated from few doses: 919 nM
PRKAA1; compound concentrations:100 nM and 1000 nM (sheet 'Lestaurtinib' of Supplementary Table 1),run:Lestaurtinib_02381_R2,Plate:MR004
  potency estimated from few doses: 900 nM
PRKAA1; [3]
  potency estimated from few doses: 952 nM
PRKAA1; [4]
  potency estimated from few doses: 741 nM
PRKAA1; [5]
  potency estimated from few doses: 79.1 nM
PRKAA1; compound concentrations:100 nM and 1000 nM (sheet 'Lestaurtinib' of Supplementary Table 1),run:Lestaurtinib_02438_R1,Plate:MR008
  potency estimated from few doses: 898 nM
PRKAA1; [6]
  potency estimated from few doses: 1600 nM
PRKAA1; [7]
  potency estimated from few doses: 762 nM
PRKAA1; [8]
  potency estimated from few doses: 944 nM
PRKAA1; [9]
  potency estimated from few doses: 74.3 nM
PRKAA1; compound concentrations:100 nM and 1000 nM (sheet 'Lestaurtinib' of Supplementary Table 1),run:Lestaurtinib_02482_R1,Plate:MR011
  potency estimated from few doses: 1130 nM
PRKAA1; [10]
  potency estimated from few doses: 1490 nM
PRKAA1; [11]
  potency estimated from few doses: 253 nM
PRKAA1; compound concentrations:100 nM and 1000 nM (sheet 'Lestaurtinib' of Supplementary Table 1),run:Lestaurtinib_02487_R3,Plate:MR012
  potency estimated from few doses: 737 nM
PRKAA1; [12]
  potency estimated from few doses: 1310 nM
PRKAA1; compound concentrations:100 nM and 1000 nM (sheet 'Lestaurtinib' of Supplementary Table 1),run:Lestaurtinib_02572_R1,Plate:MR015
  potency estimated from few doses: 904 nM
PRKAA1; [13]
  potency estimated from few doses: 1310 nM
PRKAA1; [14]
  potency estimated from few doses: 1490 nM
PRKAA1; [15]
  potency estimated from few doses: 1310 nM
PRKAA1; compound concentrations:100 nM and 1000 nM (sheet 'Lestaurtinib' of Supplementary Table 1),run:Lestaurtinib_02724_R3,Plate:MR021
  potency estimated from few doses: 883 nM
PRKAA1; [16]
  potency estimated from few doses: 858 nM
PRKAA1; compound concentrations:100 nM and 1000 nM (sheet 'Lestaurtinib' of Supplementary Table 1),run:Lestaurtinib_02748_R2,Plate:MR024
  potency estimated from few doses: 956 nM
PRKAA1; compound concentrations:100 nM and 1000 nM (sheet 'Lestaurtinib' of Supplementary Table 1),run:Lestaurtinib_02752_R1,Plate:MR025
  potency estimated from few doses: 1360 nM
PRKAA1; [17]
  potency estimated from few doses: 1210 nM
PRKAA1; compound concentrations:100 nM and 1000 nM (sheet 'Lestaurtinib' of Supplementary Table 1),run:Lestaurtinib_02766_R1,Plate:MR027
  potency estimated from few doses: 1580 nM
PRKAA1; compound concentrations:100 nM and 1000 nM (sheet 'Lestaurtinib' of Supplementary Table 1),run:Lestaurtinib_02766_R3,Plate:MR027
  potency estimated from few doses: 1320 nM
PRKAA1; compound concentrations:100 nM and 1000 nM (sheet 'Lestaurtinib' of Supplementary Table 1),run:Lestaurtinib_02768_R1,Plate:MR028
  potency estimated from few doses: 932 nM
PRKAA1; [18]
  potency estimated from few doses: 921 nM
PRKAA1; compound concentrations:100 nM and 1000 nM (sheet 'Lestaurtinib' of Supplementary Table 1),run:Lestaurtinib_02896_R1,Plate:MR030
  potency estimated from few doses: 784 nM
PRKAA1; compound concentrations:100 nM and 1000 nM (sheet 'Lestaurtinib' of Supplementary Table 1),run:Lestaurtinib_02896_R2,Plate:MR030
  potency estimated from few doses: 1130 nM
PRKAA1; [19]
  potency estimated from few doses: 931 nM
PRKAA1; [20]
  potency estimated from few doses: 1570 nM
PRKAA1; compound concentrations:100 nM and 1000 nM (sheet 'Lestaurtinib' of Supplementary Table 1),run:Lestaurtinib_03172_R2,Plate:MR031
  potency estimated from few doses: 1330 nM
PRKAG1; compound concentrations:100 nM and 1000 nM (sheet 'Lestaurtinib' of Supplementary Table 1),run:Lestaurtinib_02339_R2,Plate:MR001
  potency estimated from few doses: 584 nM
PRKAG1; compound concentrations:100 nM and 1000 nM (sheet 'Lestaurtinib' of Supplementary Table 1),run:Lestaurtinib_02339_R3,Plate:MR001
  potency estimated from few doses: 531 nM
PRKAG1; [21]
  potency estimated from few doses: 1000 nM
PRKAG1; [1]
  potency estimated from few doses: 887 nM
PRKAG1; [2]
  potency estimated from few doses: 712 nM
PRKAG1; [3]
  potency estimated from few doses: 611 nM
PRKAG1; [22]
  potency estimated from few doses: 924 nM
PRKAG1; compound concentrations:100 nM and 1000 nM (sheet 'Lestaurtinib' of Supplementary Table 1),run:Lestaurtinib_02407_R2,Plate:MR005
  potency estimated from few doses: 928 nM
PRKAG1; [23]
  potency estimated from few doses: 1150 nM
PRKAG1; [4]
  potency estimated from few doses: 131 nM
PRKAG1; compound concentrations:100 nM and 1000 nM (sheet 'Lestaurtinib' of Supplementary Table 1),run:Lestaurtinib_02437_R2,Plate:MR007
  potency estimated from few doses: 1340 nM
PRKAG1; [5]
  potency estimated from few doses: 83.7 nM
PRKAG1; [6]
  potency estimated from few doses: 1600 nM
PRKAG1; [7]
  potency estimated from few doses: 935 nM
PRKAG1; [8]
  potency estimated from few doses: 859 nM
PRKAG1; [9]
  potency estimated from few doses: 835 nM
PRKAG1; [10]
  potency estimated from few doses: 1580 nM
PRKAG1; [11]
  potency estimated from few doses: 365 nM
PRKAG1; [12]
  potency estimated from few doses: 79.5 nM
PRKAG1; compound concentrations:100 nM and 1000 nM (sheet 'Lestaurtinib' of Supplementary Table 1),run:Lestaurtinib_02584_R1,Plate:MR017
  potency estimated from few doses: 798 nM
PRKAG1; [13]
  potency estimated from few doses: 936 nM
PRKAG1; compound concentrations:100 nM and 1000 nM (sheet 'Lestaurtinib' of Supplementary Table 1),run:Lestaurtinib_02601_R1,Plate:MR018
  potency estimated from few doses: 963 nM
PRKAG1; [14]
  potency estimated from few doses: 1240 nM
PRKAG1; compound concentrations:100 nM and 1000 nM (sheet 'Lestaurtinib' of Supplementary Table 1),run:Lestaurtinib_02624_R2,Plate:MR020
  potency estimated from few doses: 876 nM
PRKAG1; [15]
  potency estimated from few doses: 1320 nM
PRKAG1; compound concentrations:100 nM and 1000 nM (sheet 'Lestaurtinib' of Supplementary Table 1),run:Lestaurtinib_02748_R3,Plate:MR024
  potency estimated from few doses: 1790 nM
PRKAG1; compound concentrations:100 nM and 1000 nM (sheet 'Lestaurtinib' of Supplementary Table 1),run:Lestaurtinib_02752_R2,Plate:MR025
  potency estimated from few doses: 818 nM
PRKAG1; [17]
  potency estimated from few doses: 954 nM
PRKAG1; compound concentrations:100 nM and 1000 nM (sheet 'Lestaurtinib' of Supplementary Table 1),run:Lestaurtinib_02768_R2,Plate:MR028
  potency estimated from few doses: 1540 nM
PRKAG1; [18]
  potency estimated from few doses: 852 nM
PRKAG1; compound concentrations:100 nM and 1000 nM (sheet 'Lestaurtinib' of Supplementary Table 1),run:Lestaurtinib_02795_R2,Plate:MR022
  potency estimated from few doses: 1330 nM
PRKAG1; compound concentrations:100 nM and 1000 nM (sheet 'Lestaurtinib' of Supplementary Table 1),run:Lestaurtinib_02802_R1,Plate:MR029
  potency estimated from few doses: 1150 nM
PRKAG1; compound concentrations:100 nM and 1000 nM (sheet 'Lestaurtinib' of Supplementary Table 1),run:Lestaurtinib_02802_R2,Plate:MR029
  potency estimated from few doses: 1430 nM
PRKAG1; [19]
  potency estimated from few doses: 700 nM
PRKAG1; compound concentrations:100 nM and 1000 nM (sheet 'Lestaurtinib' of Supplementary Table 1),run:Lestaurtinib_03252_R1,Plate:MR032
  potency estimated from few doses: 744 nM
PRKAG1; compound concentrations:100 nM and 1000 nM (sheet 'Lestaurtinib' of Supplementary Table 1),run:Lestaurtinib_03260_R1,Plate:MR033
  potency estimated from few doses: 860 nM
PRKAG1; compound concentrations:100 nM and 1000 nM (sheet 'Lestaurtinib' of Supplementary Table 1),run:Lestaurtinib_03260_R2,Plate:MR033
  potency estimated from few doses: 760 nM
PRKAG2; compound concentrations:100 nM and 1000 nM (sheet 'Lestaurtinib' of Supplementary Table 1),run:Lestaurtinib_02367_R2,Plate:MR003
  potency estimated from few doses: 1350 nM
PRKAG2; [1]
  potency estimated from few doses: 1360 nM
PRKAG2; [22]
  potency estimated from few doses: 888 nM
PRKAG2; [23]
  potency estimated from few doses: 1340 nM
PRKAG2; [4]
  potency estimated from few doses: 629 nM
PRKAG2; compound concentrations:100 nM and 1000 nM (sheet 'Lestaurtinib' of Supplementary Table 1),run:Lestaurtinib_02438_R2,Plate:MR008
  potency estimated from few doses: 1210 nM
PRKAG2; [9]
  potency estimated from few doses: 1240 nM
PRKAG2; [11]
  potency estimated from few doses: 352 nM
PRKAG2; [12]
  potency estimated from few doses: 888 nM
PRKAG2; [16]
  potency estimated from few doses: 1240 nM
PRKAG2; [20]
  potency estimated from few doses: 1370 nM
PRKD1; [21]
  potency estimated from few doses: 131 nM
PRKD1; compound concentrations:100 nM and 1000 nM (sheet 'Lestaurtinib' of Supplementary Table 1),run:Lestaurtinib_02443_R2,Plate:MR009
  potency estimated from few doses: 226 nM
PRKD1; [7]
  potency estimated from few doses: 271 nM
PRKD1; compound concentrations:100 nM and 1000 nM (sheet 'Lestaurtinib' of Supplementary Table 1),run:Lestaurtinib_02473_R1,Plate:MR010
  potency estimated from few doses: 248 nM
PRKD1; [8]
  potency estimated from few doses: 235 nM
PRKD1; compound concentrations:100 nM and 1000 nM (sheet 'Lestaurtinib' of Supplementary Table 1),run:Lestaurtinib_02496_R2,Plate:MR013
  potency estimated from few doses: 47.1 nM
PRKD1; compound concentrations:100 nM and 1000 nM (sheet 'Lestaurtinib' of Supplementary Table 1),run:Lestaurtinib_02566_R1,Plate:MR014
  potency estimated from few doses: 253 nM
